The values below come from PubChem BioAssay (NCI).

Compounds without any hit were thinned out: in the full panel of roughly 79,000, 15% have a hit. Unmarked numbers belong to inactive results. The source made the active and inactive calls. No stated cut-off is given here; in the data, active means growth inhibition above about 70%; inactive means the rest.

Assay [1] in a line: NCI Yeast Anticancer Drug Screen. Data for the rad50 strain (AID 155).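 Further: 0% = growth of vehicle-only cultures of the same strain.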 To be noted: S. cerevisiae rad50 strain growth inhibition; at 50.0 µM; stronger effect = higher value. An outline of the steps: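 Cells are treated with compound, grown, and their growth is then scored against vehicle-only cultures of the same repair-deficient yeast strain.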
The nature of assay [2]: NCI Yeast Anticancer Drug Screen. Data for the mec2-1 strain (AID 157). To be noted: S. cerevisiae mec2-1 strain, at 50.0 µM, stronger effect = higher value. A digest of the protocol:
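Vehicle-treated cultures served as reference for growth inhibition of compound-exposed mec2-1 yeast.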

The nature of assay [3]: NCI Yeast Anticancer Drug Screen. Data for the sgs1 mgt1 strain (AID 161).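 Further: 0% = growth of cultures given vehicle only.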 To be noted: S. cerevisiae sgs1 mgt1 strain, at 50.0 µM, stronger effect = higher value. An outline of the steps:
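Test agents were incubated with a DNA-repair-mutant yeast strain. Growth was then read and compared against vehicle-treated controls.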

The nature of assay [4]: NCI Yeast Anticancer Drug Screen. Data for the cln2 rad14 strain (AID 165).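 Further: 0% = growth equal to vehicle treated cultures.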 To be noted: S. cerevisiae cln2 rad14 strain, at 50.0 µM, stronger effect = higher value. A digest of the protocol:
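Each compound was tested on cln2 rad14 yeast. Inhibition of growth was calculated against vehicle-exposed controls.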

Assay [5] in a line: NCI Yeast Anticancer Drug Screen. Data for the bub3 strain (AID 167). To be noted: S. cerevisiae bub3 mutant strain, at 50.0 µM, stronger effect = higher value. An outline of the steps:
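Part of a panel of yeast mutants defective in DNA damage repair or cell cycle regulation. Each strain is grown with compound, and inhibition is calculated relative to solvent-treated cultures.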

Assay [6] is described as follows: NCI Yeast Anticancer Drug Screen. Data for the mlh1 rad18 strain (AID 175). To be noted: S. cerevisiae mlh1 rad18 strain growth inhibition; at 50.0 µM; stronger effect = higher value. A digest of the protocol:
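Vehicle-treated cultures served as the reference for growth inhibition in a yeast strain carrying DNA damage repair alterations exposed to each compound.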

Turning to `Cc1ccccc1N=C(N)NC#N`, the growth inhibition in assay [1] is -14%; in assay [2], -31.9%; in assay [3] it was -15.1%; in assay [4] it was -4.65%; in assay [5], -13.2%; in assay [6] it was -49.7%.

`N#CCCN(C(=O)COc1ccc(Cl)cc1Cl)C1CCCCC1`: the growth inhibition was 85% (active) in assay [1]; 87.7% (active) in assay [2]; 73% (active) in assay [3]; 87.2% (active) in assay [4]; 89.3% (active) in assay [5]; 95% (active) in assay [6].

Regarding `COc1cc(/C=C\c2ccc(SC)cc2)cc(OC)c1OC`, the growth inhibition in assay [1] was 26.4%; in assay [2] it was 20.6%; in assay [3], 28.9%; in assay [4], 15.3%; in assay [5], 16.8%; in assay [6], -57.9%.

`COc1ccc(C(=O)NC(=S)Nc2cc(C(F)(F)F)ccc2Cl)cc1`: the growth inhibition in assay [1] was -18.6%; in assay [2], 0.1%; in assay [3], -11.2%; in assay [4], 84.8% (active); in assay [5], -3.8%; in assay [6] it was 11.7%.

`COc1ccc(C(C)=O)cc1CCCO`: the growth inhibition in assay [1] was -1.55%; in assay [2], 5.85%; in assay [3], 0.4%; in assay [4], 30.6%; in assay [5] it was 13%; in assay [6], 20.6%.

Take `O=C1C2=C(Nc3ccccc3N2)OC1c1ccc2c(c1)OCO2` (stereo unspecified): the growth inhibition in assay [1] is 4.15%; in assay [2] it was -9.95%; in assay [3], -20.1%; in assay [4] it was -7.9%; in assay [5] it was -29.4%; in assay [6], -0.1%.

`O=S(=O)(Cl)c1cccc2cc3ccccc3cc12`: the growth inhibition is 0.6% in assay [1]; -10.1% in assay [2]; 3.95% in assay [3]; -12.9% in assay [4]; 12.9% in assay [5]; -7.05% in assay [6].

Consider `COc1c2c(c(Cc3c4c(c(OC)c5c3OCO5)OC(C)C4)c3c1OCO3)CC(C)O2` (stereo unspecified), for which the growth inhibition in assay [1] is 24.1%; in assay [2], 2.35%; in assay [3], 5.65%; in assay [4], 6.05%; in assay [5], -10.1%; in assay [6] it was -7.3%.

Regarding `Cc1nc(N)nc(C)c1N=Nc1cc(Cl)cc(Cl)c1`, the growth inhibition in assay [1] is -27.1%; in assay [2], 4.15%; in assay [3], -2.2%; in assay [4], -32.9%; in assay [5], 10.2%; in assay [6], -7.85%.

Turning to `C/C=N\C(N)=S`, the growth inhibition was 1.45% in assay [1]; -1.3% in assay [2]; 4.8% in assay [3]; 9.05% in assay [4]; 9.8% in assay [5]; 1% in assay [6].

As for `CC(=O)OC1(C)C(=O)OC/C2=C/CN(C)CCC(OC(=O)C(O)(C(C)Cl)CC1C)C2=O` (stereo unspecified), the growth inhibition in assay [1] was 4.75%; in assay [2], 2.9%; in assay [3] it was -7.95%; in assay [4] it was 13%; in assay [5] it was -6.35%; in assay [6], -43.9%.

For the molecule `CN(C)C(CN)CC1=C(CC(CN)N(C)C)CCC1` (stereo unspecified), the growth inhibition was -15.5% in assay [1]; 5.25% in assay [2]; -5.5% in assay [3]; -1% in assay [4]; -5.25% in assay [5]; 17.6% in assay [6].

On to `CC(=O)OC(C)N(C(C)=O)c1ncc([N+](=O)[O-])s1` (stereo unspecified), for which the growth inhibition was -21.8% in assay [1]; 2.4% in assay [2]; -2.95% in assay [3]; -14.3% in assay [4]; 46.5% in assay [5]; 4.55% in assay [6].

As to `NC(=O)OCC(COc1ccc(Cl)cc1)OC(=O)c1cc([N+](=O)[O-])cc([N+](=O)[O-])c1` (stereo unspecified), the growth inhibition in assay [1] was 29.2%; in assay [2], 23.9%; in assay [3], 20.4%; in assay [4], 17.6%; in assay [5], 14.3%; in assay [6] it was 8.75%.

Consider `COc1cccc(-c2cc(=O)c3cc(N4CCCC4)ccc3[nH]2)c1`, for which the growth inhibition in assay [1] is -26.3%; in assay [2], -15.2%; in assay [3] it was -19.9%; in assay [4], 8.6%; in assay [5] it was -21.6%; in assay [6], -19.1%.

Turning to `NC(CSCCC(=O)O)C(=O)O` (stereo unspecified), the growth inhibition in assay [1] was -16.9%; in assay [2], -10.3%; in assay [3] it was -7.45%; in assay [4], -39.6%; in assay [5] it was -3.05%; in assay [6], -12.4%.

On to `CC1(C)COC(c2ccccc2Cl)OC1`, for which the growth inhibition in assay [1] was 20.1%; in assay [2], 9%; in assay [3], -0.45%; in assay [4], -24.6%; in assay [5], 0.7%; in assay [6], 18.6%.

For `CCC(=O)c1c2c(cc3ccccc13)CCCC2`, the growth inhibition in assay [1] was 11.7%; in assay [2], -10.7%; in assay [3], 7.3%; in assay [4], 3.85%; in assay [5] it was 38.2%; in assay [6] it was 34%.

As for `O=C(c1ccccc1)c1ccncc1`, the growth inhibition in assay [1] is 28.2%; in assay [2] it was -4.4%; in assay [3] it was -27.2%; in assay [4] it was -1%; in assay [5], -1.9%; in assay [6], -3.1%.

For `COC(=O)c1nc2n[nH]c(N)c2c2c1CCCCCCCCCC2`, the growth inhibition was 7.35% in assay [1]; 15.6% in assay [2]; -5.65% in assay [3]; -13.6% in assay [4]; 1.4% in assay [5]; 12.1% in assay [6].

On to `CC(Cc1ccccc1)NN` (stereo unspecified), for which the growth inhibition in assay [1] was 14.8%; in assay [2] it was 9.55%; in assay [3], 16.5%; in assay [4], 5.65%; in assay [5] it was 10.4%; in assay [6] it was 9.4%.
